Screens as filed in PubChem.
Only some compounds are listed: those with a hit (about 2.3% of all), similar ones and a draw of the others.
CHRM1 antagonist: human M1 muscarinic receptor antagonists, primary screen, CHO-K1 cells, Fluo-8 calcium fluorescence, 1536-well; inhibition, % at 3 µM; CHO-K1 hM1, ACh EC80 antagonist; 1.3% of 360,000 active; Muscarinic acetylcholine receptor M1 (Homo sapiens), P11229; AID 588852, 2011;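 active = percent inhibition above its own plate's cutoff, namely the mean of that plate's compound wells plus 3 SD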;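 also: peak over basal fluorescence ratio during 140 s after agonist addition; 0% = ACh EC80 plus DMSO and 100% = DMSO alone without agonist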
Target sequence (P11229 whole entry, looked up): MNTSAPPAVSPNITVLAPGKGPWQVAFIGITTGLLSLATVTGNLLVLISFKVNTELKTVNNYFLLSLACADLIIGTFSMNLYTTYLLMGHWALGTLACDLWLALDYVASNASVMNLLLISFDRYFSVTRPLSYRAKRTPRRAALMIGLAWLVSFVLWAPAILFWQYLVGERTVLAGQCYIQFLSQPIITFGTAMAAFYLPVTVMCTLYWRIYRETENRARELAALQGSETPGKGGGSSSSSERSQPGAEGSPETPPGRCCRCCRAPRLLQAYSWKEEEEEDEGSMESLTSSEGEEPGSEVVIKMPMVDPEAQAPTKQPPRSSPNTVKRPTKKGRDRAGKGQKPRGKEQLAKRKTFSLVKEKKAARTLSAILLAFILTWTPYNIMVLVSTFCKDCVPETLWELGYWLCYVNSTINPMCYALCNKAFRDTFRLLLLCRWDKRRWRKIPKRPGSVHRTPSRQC
CHRM1 agonist: human M1 muscarinic receptor agonists, primary screen, Fluo-8 calcium fluorescence, CHO-K1 cells, HTS; Muscarinic acetylcholine receptor M1 (Homo sapiens), P11229; CHO-K1 hM1, agonist mode; 0% DMSO, 100% acetylcholine EC100; activation, % at 3 µM; 0.33% of 360,000 active; AID 588814, 2011;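 active = activation above the run's mean compound activation plus 3 SD, cut at about 16% in these data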;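 also: peak over basal fluorescence ratio within a 140 s kinetic read after compound addition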
CHO-K1 Ca antag: nonselective inhibitor or artifact in parental CHO-K1 cells. ATP-induced calcium, Fluo-8 fluorescence. inhibition, % at 3 µM. 0.6% of 360,000 active. AID 602250;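 active = inhibition above a per-plate cutoff, the plate's mean sample inhibition plus 3 SD, cut at about 24% in these data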;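 also: 0% = DMSO plus EC80 ATP and 100% = DMSO alone without ATP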
CHO-K1 Ca ag: counter-screen for M1 agonists: effect in parental CHO-K1 cells | AID 602248, 2012 | activation, % at 3 µM | Fluo-8 calcium fluorescence; scaled to maximal ATP response, vehicle zero | 0.48% of 360,000 active; in the data active = activation above about 15%;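 also: untransfected CHO-K1 host cells lacking M1 receptor as counterscreen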
M1 PAM: human M1 muscarinic receptor positive allosteric modulators, primary screen, CHO-K1 cells, Fluo-8 calcium fluorescence, 1536-well. CHO-K1 hM1, ACh EC20; 0% = ACh EC20, 100% = maximal ACh. 0.088% of 360,000 active. AID 588819, 2011. activation, % at 3 µM; in the data active = activation above about 19%, passing the limit was not always enough
CHO-K1 Ca PAM: nonselective calcium activators in parental CHO-K1 cells, primary screen, counter-screen for M1 PAM project, cell-based, Fluo-8 calcium fluorescence, full deck, 1536-well | 0.02% of 360,000 active | activation, % at 3 µM | ATP EC20; 0% at ATP EC20, 100% at ATP max;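 active = activation above the run cutoff, the mean activation of all test compounds plus 3 SD, cut at about 40% in these data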;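 also: peak over basal fluorescence ratio in a 140 s read after ATP addition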
* marks the source's active call; other numbers are inactive results; nt = no result shown.

SMILES	CHRM1 antagonist	CHRM1 agonist	CHO-K1 Ca antag	CHO-K1 Ca ag	M1 PAM	CHO-K1 Ca PAM
COc1ccc(CCNC(=O)c2ccc(CS(=O)(=O)c3ccc(C)cc3)o2)cc1OC	5.8	1.6	-8.9	5.8	-1.9	-19.0
C[C@@H]1CCCCO[C@H](CN(C)Cc2ccc(C(=O)O)cc2)[C@@H](C)CN([C@H](C)CO)C(=O)c2cc(NC(=O)CCC(F)(F)F)ccc2O1	-9.6	-1.3	-8.0	0.8	-1.7	3.0
CC(C)c1ccc(CNc2ncccn2)cc1	-13.3	-8.1	-1.5	0.4	7.3	9.3
CCOC(=O)N1CCN(C(=O)c2ccc(NS(=O)(=O)c3ccc(C)cc3)cc2)CC1	0.0	4.4	1.9	4.0	-0.3	20.4
CN(C)C(C)(C)C#CC(O)(c1ccccc1)c1ccccc1	100.1*	-5.9	-9.2	0.3	-23.6	2.6
CN(C)C=Nc1c(Br)cc(Br)c2nonc12	13.6	45.1*	17.2	18.2*	-19.4	4.2
O=C1/C(=C/c2ccccc2)CCC1C1CCCC1 (stereo not given)	-9.0	-4.3	9.0	-0.1	5.5	-8.2
COc1ccccc1CNc1nc(NCc2ccccc2SC)c2sccc2n1	37.5*	-3.2	14.0	6.6	-21.5	-2.4
Cn1c(=O)c(=O)n(C)c2cc(S(=O)(=O)N3CCC(Cc4ccccc4)CC3)ccc21	-0.4	-3.7	-3.4	0.9	3.4	7.3
CCCCCCCNC(=O)CN1N=C(c2ccc(C)cc2)CCC1=O	8.0	-6.3	19.4	3.4	-2.2	10.3
O=C1C(=C2CCCCC2)SC(=S)N1Cc1ccco1	28.5*	-6.2	-1.6	0.4	-19.9	4.1
O=C(CCCc1nc2ccccc2s1)NNC(=O)CCN1CCN(Cc2ccccc2)CC1	12.7	17.3*	-8.5	0.4	-7.8	2.8
CN(CC(=O)NCc1ccco1)C(=O)C1CC(=O)N(c2ccc3c(c2)OCCO3)C1 (stereo not given)	-21.0	1.9	-16.9	0.0	28.2*	10.4
CC(C)CC(=O)NC(=S)Nc1sc2c(c1C(N)=O)CCC2	3.7	1.0	37.7*	-0.9	-9.2	-16.1
CCCNC(=O)C1(C)CCN(C(=O)c2ccc(OC)cc2OC)C1 (stereo not given)	-15.5	-1.0	-13.1	0.1	16.2	22.2
S=c1nc(-c2cc(Cl)ccc2Cl)[nH][nH]1	0.9	5.6	26.2*	-0.3	15.2	-14.4
O=C(Nc1nc(-c2cc(F)ccc2F)cs1)c1cccc(N2C(=O)CCC2=O)c1	12.8	-4.0	31.9*	3.9	-6.9	-21.9
COC1OC(CO)C(O)C(O)C1O (stereo not given)	-2.2	-1.2	7.4	-0.2	-5.8	-11.5
CC1(C(=O)NC(=S)NNC(=O)c2ccncc2)CCCCC1	2.0	39.2*	4.8	27.9*	-9.0	0.8
COc1ccc(C(=O)C2CCCN(C3Cc4ccccc4C3)C2)c(OC)c1 (stereo not given)	28.9*	-14.5	18.6	0.2	-30.7	-16.4
Cc1cccc(NC(=S)N(CCCN2CCCC2)Cc2cccn2Cc2ccc(Cl)cc2)c1	11.0	0.3	0.0	16.6*	-3.6	12.9
COc1ccc(-n2nc3c(c2NC(=O)COc2ccccc2OC)CS(=O)(=O)C3)cc1	-2.0	1.6	-2.2	1.9	-5.0	0.8
COc1ccc(CCNc2ccc(N3C(=O)CC(C)C3=O)cc2[N+](=O)[O-])cc1OC (stereo not given)	8.0	7.1	16.4	14.4	-15.4	-11.8
CCN(CC)S(=O)(=O)c1ccc(C)c(NC(=O)CNc2cccc(S(=O)(=O)N3CCOCC3)c2)c1	3.2	-1.3	10.8	8.7	-1.9	3.2
O=Cc1cn(-c2ccccc2)nc1-c1ccccc1	-10.7	-5.4	-12.8	0.6	6.6	16.3
SMILES	CHRM1 antagonist	CHRM1 agonist	CHO-K1 Ca antag	CHO-K1 Ca ag	M1 PAM	CHO-K1 Ca PAM
N#CCC(C(=O)c1cccnc1)c1ccccc1 (stereo not given)	-2.8	-2.5	-10.7	0.4	-0.1	-3.0
O=C(Nc1csc([N+](=O)[O-])c1)Nc1ccccc1Cl	40.8*	2.4	26.6*	15.8*	-16.5	-9.8
CCC(CC)C(=O)Nc1ccc(Sc2ccc([N+](=O)[O-])cc2)cc1	34.6*	-6.7	-8.4	9.8	-27.1	-12.3
CC(=O)Nc1ccc(S(=O)(=O)N2CCC(c3nnc(-c4ccc(C)cc4)o3)CC2)cc1	15.9	3.3	2.5	8.8	-14.6	3.2
CC(=O)Nc1ccc(NC(=O)C(C)Sc2nnc(C3CC3)n2-c2ccccc2)cc1 (stereo not given)	-16.1	-4.2	-6.2	-0.2	6.2	0.8
O=[N+]([O-])c1ccc(Cl)c(CN2CCN(c3ncccn3)CC2)c1	-26.6	-7.8	-3.4	-0.5	15.1	15.7
CCc1[nH]nc(C(=O)N2CCCC(C(=O)c3cccc(C(F)(F)F)c3)C2)c1C (stereo not given)	2.2	1.2	-10.5	15.5*	-7.6	4.5
Oc1ccc(Br)cc1-c1cc(-c2ccccc2F)[nH]n1	-0.9	1.5	25.6*	-0.1	-1.2	-3.7
C=CCOc1ccc(/C=C2\SC(=S)N(NS(=O)(=O)c3ccc(C)cc3)C2=O)cc1	-2.8	-4.4	-2.6	-0.2	3.9	-1.6
CCc1n[nH]c(=S)n1/N=C/c1cccc2ccccc12	-6.8	-6.4	-4.2	18.2*	3.8	5.1
O=C(O)C1CCCN1C(=O)C1CCN(S(=O)(=O)c2cccc(C(F)(F)F)c2)CC1 (stereo not given)	-7.4	0.5	17.2	-0.2	8.3	-29.4
Nc1[nH]n2c(=O)cc(-c3ccccc3)nc2c1N=Nc1ccccc1	-1.2	-3.8	21.2	-0.2	-1.1	-10.4
CC(=O)Oc1ccccc1C(=O)OCCN=C1NS(=O)(=O)c2ccccc21	-1.8	-0.9	-6.7	1.6	4.3	-3.6
COc1ccc2cc(C(=O)C3CCCN(Cc4cccc(C)n4)C3)ccc2c1 (stereo not given)	59.6*	-7.2	-17.2	5.0	-26.7	12.0
Cc1ccc(S(=O)(=O)N2CCOC2CNC(=O)C(=O)NCCCN2CCOCC2)cc1 (stereo not given)	-28.7	-0.7	-4.8	0.3	23.5*	-14.8
O=C(NC1CC2CCCC(C1)N2C(=S)Nc1ccccc1Cl)C1CC1 (stereo not given)	7.0	-11.5	-14.4	0.2	-12.0	7.0
